From PubChem BioAssay (NCI)
The panel holds about 83,000 compounds, 20% with a hit somewhere; the sample as a whole holds those more often.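 Interpretation: 100, growth as untreated; towards 0, rising growth inhibition; 0, no net growth; 0 to -100, cell death. Compounds scoring below 10 were considered active.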 A number with no mark means an inactive call. Activity calls are given as the source filed them.

These compounds were tested on SR leukemia (assay: NCI-60 one-dose screen, 48 h (100 = growth as untreated, 0 = no growth, -100 = all killed)). Details: 10 µM unless noted.

Row | SMILES | growth
1 | O=C(OCc1ccccc1)n1nnc2ccccc21 | 107%
2 | COC1(OC)C2(Cl)C(Cl)=C(Cl)C1(Cl)C1COCC12 (configuration not stated) | 89.9%
3 | CCOC(=O)CO | 95%
4 | COc1cc(C(=O)NC(=S)NCc2ccncc2)cc(OC)c1OC | 74.2%
5 | Nc1ncnc2c1ncn2C1OC(CO)C2OC21 (configuration not stated) | 112%
6 | CC(C)(C)[Si](C)(C)OCC1OC(n2cnc3c(N)ncnc32)CC1OS(C)(=O)=O (configuration not stated) | 107%
7 | Cc1ccc(C)c(CCO)c1 | 110%
8 | CC(=O)CSc1ncnc2nc[nH]c12 | 87.8%
9 | CCOC(OCC)C(=O)c1ccccc1 | 132%
10 | CCCCCCCCCCCCCCCCOc1ccccc1NC(=O)CC(C)=O | 107%
11 | CC1(c2ccccc2)CO1 (configuration not stated) | 104%
12 | Cc1ccc(C)c(CN(C)C)c1O | 118%
13 | O=Cc1ccc(O)c(O)c1 | 82.9%
14 | C/C(=N\N=C(/C)c1cccc([N+](=O)[O-])c1)c1cccc([N+](=O)[O-])c1 | 86.4%
15 | Cc1nc(C)c(C(=O)O)cc1C(=O)O | 100%
16 | CCN(CC)CCCC(C)NC(=S)N/N=C(\C)c1ccccn1 (configuration not stated) | 17.7%
17 | COc1ccc(-c2csc(NC(=O)Nc3nc(-c4ccc(OC)cc4)cs3)n2)cc1 | 60.2%
18 | NC(CSSCC(N)C(=O)O)C(=O)O (configuration not stated) | -20.7% (active)
19 | Cc1cc(Cc2ccccc2)c(O)c(Cc2ccccc2)c1 | 91.3%

Row | SMILES | growth
20 | NNc1ncnc2nc[nH]c12 | 32.5%
21 | CCCOCc1cn[nH]n1 | 99.2%
22 | CCN(C(=O)Nc1ccccc1Cl)c1ccccc1 | 81.4%
23 | Cc1ccc(O)c(N)c1 | 113%
24 | CC(C)(C)NCCC(O)c1cc(C(F)(F)F)nc2c(C(F)(F)F)cccc12 (configuration not stated) | 121%
25 | CC1CC2C3CCC4=CC(=O)CCC4(C)C3CCC2(C)C1(O)C(=O)CO (configuration not stated) | 107%
26 | c1cc(CNCCNCc2ccncc2)ccn1 | 130%
27 | CC(C)Sc1ncnc2nc[nH]c12 | 122%
28 | Cc1cc2nc(C)c(C)nc2cc1C | 96.8%
29 | NNC(=O)CCCCl | 114%
30 | COc1cccc(N=CNc2cccc(OC)c2)c1 | 93.6%
31 | Cc1c(Cl)cccc1NC(=S)NC(=O)c1ccccc1 | 88.4%
32 | Cc1[nH]c(=S)[nH]c(=O)c1C | 97.9%
33 | COc1cc(-c2ccc(NC(=O)CC(C)=O)c(OC)c2)ccc1NC(=O)CC(C)=O | 93.7%
34 | Clc1ncnc2nc[nH]c12 | 102%
35 | CN(C)c1ncnc2c1cnn2C | 109%
36 | CC1CC(C)S(=O)(=O)C1 (configuration not stated) | 97.9%
37 | Cc1cc(C(=O)NN)c(C#N)c(=O)[nH]1 | 116%
